Screening data: PubChem BioAssay, Broad Institute
NOMO-1 viab = STK33 inhibitor candidate reducing NOMO-1 cell viability; NOMO-1 AML viability, CellTiter-Glo luminescence, 72 h; inhibition, % (no concentration beside the values); 37,000 compounds, 7.5% hits; AID 2330; in the data active means inhibition above about 80%; inconclusive means no clear call, values can overlap the other calls
MITF inh = inhibitors of MITF. TRPM1 promoter luciferase, luminescence, 24 h. inhibition, % (concentration not given with the values). 37,000 compounds, 0.28% hits. AID 2240; in the data active means inhibition above about 85%; inconclusive means no clear call, values can overlap the other calls; inactive means below about 68%;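 further: human melanocyte line stably carrying TRPM1 promoter luciferase reporter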
Hedgehog inh = Sonic Hedgehog pathway inhibition; Shh-LIGHT2 Gli-luciferase reporter, 30 h; inhibition, % (test concentration not listed); 22,000 compounds, 2.1% hits;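 active means mean inhibition across valid replicates above about 65%, limit read from the data; inconclusive means mean under the limit, yet half or more replicates past it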;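 further: pathway switched on by Shh-conditioned medium diluted 1 in 25 in low serum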
* hit, by the source's call; ? = inconclusive; . = not tested or not shown; ! = a repeat was not active. Shown are actives, neighbours in structure and some others; about 8.1% of the full set was active somewhere.

SMILES	NOMO-1 viab	MITF inh	Hedgehog inh
C[C@@H]1CN([C@@H](C)CO)C(=O)c2cc(NC(=O)C3CCCCC3)ccc2O[C@@H]1CN(C)Cc1ccc(Oc2ccccc2)cc1	115*	4	39
Cc1ccccc1-c1nnc(SCC(=O)Nc2sc3c(c2C#N)CCCC3)n1C	17	12	.
C[C@H](CO)N1C[C@H](C)[C@H](CN(C)S(=O)(=O)c2ccc(F)cc2)Oc2ccc(NC(=O)NC3CCCCC3)cc2CC1=O	36	12	40
Cc1ccc(C(=O)OC(c2ccccc2)c2nccc3ccccc23)cc1 (centres undefined)	38	-32	-49
C=CC(C)(C)[C@@]12C[C@H]3C(=O)Nc4ccccc4C(=O)N3[C@@H]1Nc1ccccc12	92*	-8	-11
O=C(CSc1nnc(-c2ccc(Br)cc2)o1)Nc1ccccc1Cl	12	-50	.
COc1ccccc1C(=O)NCCCn1cc(Br)c(C)n1	-6	-5	.
C[C@@H]1CN([C@H](C)CO)C(=O)Cc2cc(NC(=O)CCCCCC(=O)Nc3ccccc3N)ccc2O[C@H]1CN(C)Cc1ccc(Cl)c(Cl)c1	108*	10	.
C[C@@H]1CN([C@@H](C)CO)C(=O)c2cccc(NC(=O)C3CCCCC3)c2O[C@@H]1CN(C)Cc1ccccc1	15	-4	-23
C=CCNC1=C2C[C@@H](C)C[C@H](OC)[C@H](O)[C@@H](C)/C=C(\C)[C@H](OC(N)=O)[C@@H](OC)C=C/C=C(/C)C(=O)NC(=CC1=O)C2=O	119*	15	108*
COc1ccc(CN(C)C[C@H]2Oc3c(NC(=O)Nc4ccc(F)cc4)cccc3C(=O)N([C@H](C)CO)C[C@@H]2C)cc1	72	2	-4
CC(C)NC(=O)Nc1ccc2c(c1)CC(=O)N([C@@H](C)CO)C[C@@H](C)[C@@H](CN(C)Cc1ccc(C(F)(F)F)cc1)O2	-1	-13	-7
CC(C)Cn1c(SCC(=O)c2ccc(Cl)cc2)nc2ccccc2c1=O	51	13	54
CCn1c(SCC(=O)Nc2ccc(C(=O)O)cc2)nnc1-c1ccc(Cl)cc1	31	-7	.
Cc1ccc(NC(=O)C(C)Sc2nccc(C)n2)cc1 (centres undefined)	5	2	.
C/S(=N/C(=O)Nc1ccc(Cl)cc1)c1ccc(OC(=O)c2ccc(Cl)cc2)cc1 (centres undefined)	57	15	-25
COc1ccc(NC(=O)Nc2ccc3c(c2)CC(=O)N([C@@H](C)CO)C[C@H](C)[C@H](CN(C)S(=O)(=O)c2ccc(F)cc2)O3)cc1	110*	1	-14
CC(C)NC(=O)Nc1ccc2c(c1)C(=O)N([C@@H](C)CO)C[C@H](C)[C@@H](CN(C)CC1CCCCC1)O2	-16	1	-25
C[C@H]1CN([C@@H](C)CO)C(=O)c2cc(NC(=O)NC3CCCCC3)ccc2O[C@H]1CN(C)Cc1ccc2c(c1)OCO2	102*	-3	11
O=C(COc1cccc2ccccc12)Nc1ccccc1C(=O)O	-8	-16	.
C=C1C(=O)O[C@H]2C1[C@H](OC(=O)/C(=C/CO)COC(=O)/C(C)=C/CO)CC(=C)[C@@H]1CC(=O)[C@@H](C)[C@@H]12 (some centres undefined)	108*	12	16
C[C@@H]1CN([C@H](C)CO)C(=O)c2cc(NC(=O)CCCCCC(=O)Nc3ccccc3N)ccc2O[C@@H]1CN(C)C(=O)Nc1ccccc1	-14	-16	.
NS(=O)(=O)c1ccc(NC(=O)CSc2nnc(-c3ccccc3F)n2-c2ccccc2)cc1	6	8	.
C=CCN1C(=O)/C(=C2\SC(=Nc3ccccc3)N(c3ccccc3)C2=O)c2ccccc21	20	9	32
C=C1C(=O)O[C@@H]2/C=C(/CO)CC/C=C(/C)C[C@H](OC(=O)C(C)CO)[C@@H]12 (some centres undefined)	118*	6	11
SMILES	NOMO-1 viab	MITF inh	Hedgehog inh
CN1CCN(C(c2ccccc2)c2ccccc2)CC1	14	15	38
CC(=O)OC(C)(C)/C=C/C(=O)[C@](C)(O)[C@H]1C(O)C[C@@]2(C)[C@@H]3CC=C4[C@@H](C=C(O[C@@H]5O[C@H](CO)[C@@H](O)[C@H](O)[C@H]5O)C(=O)C4(C)C)[C@]3(C)C(=O)C[C@]12C (some centres undefined)	117*	-3	19
C[C@@H]1CN([C@H](C)CO)C(=O)c2cccc(NC(=O)C3CC3)c2O[C@@H]1CN(C)Cc1ccc(-c2ccccc2)cc1	17	-6	23
COC(=O)C1=C(C)NC(C)=C(C(=O)OCCN(C)Cc2ccccc2)C1c1cccc([N+](=O)[O-])c1 (centres undefined)	142*!	12	23
Oc1c(C(Nc2ccccn2)c2cccc(F)c2)cc(Cl)c2cccnc12 (centres undefined)	113*	57	.
COc1ccc(-c2nnc3c4ccccc4c(C)nn23)cc1S(=O)(=O)NCc1ccccc1	47	41	.
C[C@@H]1CN([C@H](C)CO)C(=O)c2cc(NC(=O)C3CCCCC3)ccc2O[C@H]1CN(C)S(=O)(=O)c1ccc(Cl)cc1	6	-7	.
C[C@@H]1CN([C@H](C)CO)C(=O)c2cc(NC(=O)Nc3ccc(F)cc3)ccc2O[C@H]1CN(C)Cc1ccc(-c2ccccc2)cc1	126*	5	.
O=C(CSc1nc(-c2ccc(Cl)cc2)cc(C(F)(F)F)n1)c1ccccc1	32	-18	.
COc1ccc(CCNC(=O)c2cc3cc(Br)cc(OC)c3oc2=O)cc1OC	4	-19	.
C[C@H](CO)N1C[C@H](C)[C@H](CN(C)S(=O)(=O)c2ccc(F)cc2)Oc2ccc(NC(=O)Nc3ccc(C(F)(F)F)cc3)cc2CC1=O	119*	68	56
COC(=O)CCN(C(=O)c1ccc(OC(C)=O)cc1)c1ccccn1	104*	-12	.
CCOc1ccc(C)cc1S(=O)(=O)n1cnc2ccccc21	127*	38	.
Cn1c(=O)c2c(nc(NCC(O)c3ccccc3)n2Cc2ccc(F)cc2)n(C)c1=O (centres undefined)	95*	41	.
C[C@@H]1CN([C@@H](C)CO)C(=O)Cc2cc(NS(=O)(=O)c3ccccc3)ccc2O[C@@H]1CN(C)Cc1ccc(-c2ccccc2)cc1	34	0	-6
COc1ccc(S(=O)(=O)Nc2ccc3c(c2)C(=O)N([C@@H](C)CO)C[C@H](C)[C@@H](CN(C)Cc2ccc(Oc4ccccc4)cc2)O3)cc1	71	9	36
C[C@@H]1CN([C@@H](C)CO)C(=O)c2cc(NC(=O)Cc3ccccc3)ccc2O[C@@H]1CN(C)S(=O)(=O)c1cn(C)cn1	-8	5	9
COC1OC(=O)C(CCC2(C)C(C)CCC3(C)C2CC(O)C(O)C32CO2)C1O (centres undefined)	12	-3	-3
C[C@@H]1CN([C@H](C)CO)C(=O)c2cccc(NC(=O)Nc3ccc(F)cc3)c2O[C@@H]1CN(C)Cc1ccc2c(c1)OCO2	9	-26	8
C[C@@H]1CN([C@@H](C)CO)C(=O)c2cc(NS(=O)(=O)c3ccc(Cl)cc3)ccc2O[C@H]1CN(C)Cc1ccc(Cl)c(Cl)c1	119*	46	13
Cc1ccc(S(=O)(=O)N(C)C[C@@H]2Oc3ccc(NC(=O)Nc4ccccc4)cc3CC(=O)N([C@H](C)CO)C[C@H]2C)cc1	10	-15	.
CC1(C)C(=O)C=C[C@@]2(C)C1C=C[C@]1(C)C2CC[C@@]2(C)[C@H](c3ccoc3)OC(=O)C3OC321 (some centres undefined)	107*	101*	-331
